Source: PubChem BioAssay
In the library only some 12% were active in any assay of this set; here they are far more common.
G9a block – blocks human histone lysine methyltransferase G9a; actives 8.8% (n = 350,000); G9a H3K9 monomethylation, AlphaScreen, 2 h; Potency, µM (doses to about 102 µM), usual class: inhibitors; note: nearly all actives have a fitted effect of over 75% in size
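G9a (20 nM) preincubated 15 min RT with compounds, then 500 nM biotinylated H3K9 peptide and 20 uM SAM added; 2 h RT reaction. Monomethyl-H3K9 product detected by AlphaScreen with anti-H3K9me1 antibody, streptavidin donor and anti-rabbit IgG acceptor beads.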
Sfp PPTase inh – blocks B. subtilis Sfp PPTase activity | Potency, µM, most hits filed as inhibitors | Biochemical Sfp PPTase activity, qHTS | actives 3.5% (n = 310,000);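 note: the enzyme is Sfp with the accession as filed and its product quenches rhodamine fluorescence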
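Step 1, compound plus 15 nM Sfp-PPTase, 15 min, room temperature. Step 2, add rhodamine-CoA (5 uM) and BHQ-2-YbbR (12.5 uM). Step 3, read 525/598 nm fluorescence at 0 and 30 min.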
HP1b chromo inh – blocks HP1-beta chromodomain binding to methylated histone tails; actives 0.56% (n = 390,000); P83916; AID 540317; Potency, µM (top dose mostly 114 µM), actives largely listed as inhibitors; AlphaScreen HP1-beta / biotin-H3K9me3 peptide binding; note: nearly all actives have a fitted effect of over 70% in size
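Compound inhibition of the preformed complex between 50 nM HP1-beta and 50 nM biotinylated H3K9me3 peptide was read by AlphaScreen. Buffer was PBS pH 7.4 with 0.01% Tween-20. Incubations ran 30 min at room temperature, with 10 ug/mL donor/acceptor beads.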
JMJD2A Tudor inh – blocks the human JMJD2A Tudor domain; AID 504339; AlphaScreen JMJD2A-Tudor / H3K4me3 peptide binding; O75164; Potency, µM (top dose mostly 114 µM), actives largely listed as inhibitors; actives 4.4% (n = 390,000); note: nearly all actives have a fitted effect of over 50% in size
Target sequence (O75164 whole entry, looked up, the tested form may be a part): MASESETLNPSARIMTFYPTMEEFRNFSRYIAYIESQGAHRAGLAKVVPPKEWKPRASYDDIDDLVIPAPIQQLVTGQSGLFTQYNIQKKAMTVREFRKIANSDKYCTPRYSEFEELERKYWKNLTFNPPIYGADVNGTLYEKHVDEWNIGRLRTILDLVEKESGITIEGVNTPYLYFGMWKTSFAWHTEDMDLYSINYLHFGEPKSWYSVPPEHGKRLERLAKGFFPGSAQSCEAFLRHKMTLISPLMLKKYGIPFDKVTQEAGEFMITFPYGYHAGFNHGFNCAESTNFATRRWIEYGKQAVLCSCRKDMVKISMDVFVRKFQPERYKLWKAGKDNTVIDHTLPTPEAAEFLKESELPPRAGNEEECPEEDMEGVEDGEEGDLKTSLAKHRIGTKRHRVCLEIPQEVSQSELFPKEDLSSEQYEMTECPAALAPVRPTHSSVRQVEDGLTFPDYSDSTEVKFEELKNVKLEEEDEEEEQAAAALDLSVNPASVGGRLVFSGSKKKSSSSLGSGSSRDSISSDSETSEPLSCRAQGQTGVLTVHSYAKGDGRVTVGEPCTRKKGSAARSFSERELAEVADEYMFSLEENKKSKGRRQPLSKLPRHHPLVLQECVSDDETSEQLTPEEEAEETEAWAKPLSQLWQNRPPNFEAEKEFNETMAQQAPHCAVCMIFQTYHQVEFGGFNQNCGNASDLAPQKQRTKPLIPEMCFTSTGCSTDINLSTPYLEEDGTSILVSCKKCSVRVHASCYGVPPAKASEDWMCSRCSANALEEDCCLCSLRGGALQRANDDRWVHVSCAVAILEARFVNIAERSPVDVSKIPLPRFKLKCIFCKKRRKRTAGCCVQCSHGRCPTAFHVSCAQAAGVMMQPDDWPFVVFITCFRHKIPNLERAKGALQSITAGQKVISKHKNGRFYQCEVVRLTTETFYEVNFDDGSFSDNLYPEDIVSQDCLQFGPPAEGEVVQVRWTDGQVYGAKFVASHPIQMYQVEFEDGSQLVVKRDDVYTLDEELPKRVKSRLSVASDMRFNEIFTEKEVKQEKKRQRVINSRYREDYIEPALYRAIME
BAZ2B inh – BAZ2B (human) inhibition; Q9UIF8; AlphaScreen BAZ2B-H3K14Ac peptide displacement; Potency, µM (series often up to 114 µM), hits mostly inhibitors; actives 4.4% (n = 360,000); AID 504333; note: nearly all actives have a fitted effect of over 60% in size
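AlphaScreen luminescence quantifies BAZ2B engagement of H3K14Ac peptide; the protein and biotinylated peptide are both at 50 nM final, buffer PBS pH 7.4 with 0.01% Tween-20, all steps at room temperature.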
L3MBTL1 inh – inhibitors of human L3MBTL1; Q9Y468; AlphaScreen L3MBTL1–H3K9me1 peptide binding; Potency, µM (highest dose often 57.1 µM), usual class: inhibitors; actives 0.66% (n = 230,000); AID 485360; note: nearly all actives have a fitted effect of over 60% in size
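AlphaScreen assay: L3MBTL1 (50 nM final) was preincubated 30 min at room temperature with biotinylated H3(1-15)K9me1 peptide (75 nM final), then 30 min with library compounds; streptavidin donor and nickel chelate acceptor beads (10 ug/mL final) added, 30 min dark.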
Each line names hits and unclear results; the compound was inactive in the other large screens. Calls come from the whole dose curve; as a rule, active = well fitted curve in the direction sought with a large enough effect; inconclusive = small, poorly fitted or top-dose-only effect, or another doubt; inactive = no such curve, though single readings can be large; an effect the other way counts as inactive or inconclusive.

C/C(=N\NC(=O)c1ccncc1)c1ccc(N(C)C)cc1	Sfp PPTase inh inconclusive, JMJD2A Tudor inh 18µM
O=C(O)c1ccccc1-c1nc2ccccc2[nH]1	G9a block 44.7µM, JMJD2A Tudor inh inconclusive
CCOc1ccc(NC(=O)c2ccc(NC(=O)CCS(=O)(=O)c3cccs3)cc2)cc1	none (no result: Sfp PPTase inh, L3MBTL1 inh)
C/C(=N\NC(N)=O)C1CC(CC(C)C)C(=O)O1 (stereo unspecified)	none
COc1ccc(Nc2cc(C(=O)NCCCN(C)Cc3ccccc3)c3ccccc3n2)cc1	JMJD2A Tudor inh inconclusive, BAZ2B inh inconclusive (no result: Sfp PPTase inh, L3MBTL1 inh)
Cc1cc(Br)cc(C=Nc2ccc(N3CCOCC3)cc2)c1O	none (no result: G9a block, Sfp PPTase inh, BAZ2B inh, L3MBTL1 inh)
COc1cccc(C2/C(=C(/O)c3ccccc3)C(=O)C(=O)N2Cc2ccco2)c1 (stereo unspecified)	G9a block 56µM, Sfp PPTase inh inconclusive
CC(=O)N1CCc2c(sc(NC(=O)CCS(=O)(=O)c3ccc(C)cc3)c2C#N)C1	none (no result: Sfp PPTase inh)
O=c1c(O)c(-c2ccc(O[C@@H]3O[C@H](CO)[C@@H](O)[C@H](O)[C@H]3O)c(O)c2)oc2cc(O)cc(O)c12	none (no result: G9a block, HP1b chromo inh, JMJD2A Tudor inh, BAZ2B inh, L3MBTL1 inh)
Cc1nc(SCC(=O)N2CCN(c3ccccc3)CC2)n[nH]1	G9a block 40µM (no result: L3MBTL1 inh)
NC(=S)NNC(=S)Nc1ccccc1	G9a block 10µM, Sfp PPTase inh 10µM, HP1b chromo inh inconclusive
CCOc1ccccc1NC(=O)C(C)n1nnc2sc3c(c2c1=O)CCCC3 (stereo unspecified)	none (no result: Sfp PPTase inh, L3MBTL1 inh)
Cc1ccc(S(=O)(=O)N(CCC(=O)O)c2ccccc2)cc1	G9a block 56µM
O=C1C(Cl)=C(Nc2ccc3cn[nH]c3c2)C(=O)c2ccccc21	Sfp PPTase inh 8.9µM, HP1b chromo inh 16µM, JMJD2A Tudor inh 14µM, BAZ2B inh 8.9µM (no result: L3MBTL1 inh)
CCNc1ncc2nc(-c3cccc(C#N)c3)c(=O)n(C)c2n1	none (no result: HP1b chromo inh, JMJD2A Tudor inh, BAZ2B inh, L3MBTL1 inh)
CCOc1ccc(NC(=O)c2ccc(OC)cc2)cc1	none (no result: G9a block)
Cc1nnc(Sc2cc(NCCO)c([N+](=O)[O-])c3nonc23)s1	G9a block 2µM, Sfp PPTase inh 6.31µM, HP1b chromo inh 12.6µM, JMJD2A Tudor inh inconclusive
O=c1cc(NS(=O)(=O)c2ccccc2)nc(SCc2ccc(Cl)cc2)[nH]1	BAZ2B inh 79µM
CCC(=O)N1c2ccc(S(=O)(=O)CCC(=O)NC3CCCC3)cc2CC1C (stereo unspecified)	none
COc1ccc(Cc2n[nH]c(=S)o2)cc1	JMJD2A Tudor inh 32µM (no result: G9a block)
CN(C)C(CNc1ccc(C(F)(F)F)cc1[N+](=O)[O-])c1ccccc1 (stereo unspecified)	G9a block 32µM, HP1b chromo inh 45µM, JMJD2A Tudor inh 35µM, BAZ2B inh 8.9µM (no result: L3MBTL1 inh)
Cc1cc(N/N=C2/CCCc3ccccc32)nc2ccccc12	G9a block 50.1µM, Sfp PPTase inh inconclusive, JMJD2A Tudor inh inconclusive, BAZ2B inh inconclusive
COc1ccc(OCC(O)CNCCOc2ccccc2OC)c(C(C)(C)C)c1 (stereo unspecified)	G9a block inconclusive, Sfp PPTase inh inconclusive, JMJD2A Tudor inh 22µM, BAZ2B inh 50µM (no result: L3MBTL1 inh)
CC1(C)CC(=O)c2sc(NS(=O)(=O)c3ccc(Cl)cc3)nc2C1	G9a block 35.5µM, BAZ2B inh inconclusive (no result: L3MBTL1 inh)
CN(C)c1ccc(CNS(=O)(=O)c2ccc3c(c2)C(C)(C)C(=O)N3C)cc1	JMJD2A Tudor inh inconclusive, BAZ2B inh inconclusive (no result: G9a block)
CCN(CC)c1ccc(C(=O)N2CCC(c3c[nH]c4ccccc34)(c3c[nH]c4ccccc34)CC2)cc1	JMJD2A Tudor inh inconclusive, BAZ2B inh inconclusive (no result: Sfp PPTase inh, L3MBTL1 inh)
FC(F)(F)c1ccnc(Sc2n[nH]c(C(F)(F)F)n2)c1	G9a block inconclusive
CC(C)c1ccc(N2C(=O)C(Cl)=C(N3CCOCC3)C2=O)cc1	none (no result: L3MBTL1 inh)
